# Assay results reported in PubChem BioAssay.
# Calls of active or inactive are those of the source.
# Columns and labels:
# Albumin (Bos taurus) = Albumin (Bos taurus) (UniProt P02769); assay: bovine serum albumin binders on microarray, profiling panel, artefact control for SMM control protein annotation, biochemical, small-molecule microarray, Alexa647 label, 635/667 nm fluorescence (AID 1118); settings: BSA-A647 binding, fluorescence 635 nm, higher = more signal;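 further: score merges 667 nm emission intensity and signal-to-noise per printed compound spot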
# Chain of Albumin (Bos taurus) (P02769 whole entry, looked up): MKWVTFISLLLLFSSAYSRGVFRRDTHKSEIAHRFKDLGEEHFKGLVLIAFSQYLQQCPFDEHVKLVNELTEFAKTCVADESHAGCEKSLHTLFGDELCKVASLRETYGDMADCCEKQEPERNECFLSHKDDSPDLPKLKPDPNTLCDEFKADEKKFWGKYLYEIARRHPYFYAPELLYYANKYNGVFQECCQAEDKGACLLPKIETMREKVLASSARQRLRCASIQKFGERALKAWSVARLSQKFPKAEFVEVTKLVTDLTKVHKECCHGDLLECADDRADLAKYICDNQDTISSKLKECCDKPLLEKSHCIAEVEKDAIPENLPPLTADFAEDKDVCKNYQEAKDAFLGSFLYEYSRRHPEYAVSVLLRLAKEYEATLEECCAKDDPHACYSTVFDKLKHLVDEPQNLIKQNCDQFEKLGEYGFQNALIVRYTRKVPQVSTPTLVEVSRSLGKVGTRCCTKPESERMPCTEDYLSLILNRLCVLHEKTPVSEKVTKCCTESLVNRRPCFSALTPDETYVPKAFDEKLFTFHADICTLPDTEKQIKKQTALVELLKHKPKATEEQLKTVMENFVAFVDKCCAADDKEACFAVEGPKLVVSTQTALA
# [1] = small-molecule microarray binders of probe aXIP, primary screen, biochemical, NeuroSMM set, 635/667 nm fluorescence (AID 1119); settings: higher = more signal, called active from +8 up or from −8 down;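 further: probe is the protein aXip251-270 applied at 1 µg/mL to compound-printed slides; binding of probe to printed compounds measured as 667 nm fluorescence plus signal to noise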
# [2] = small-molecule binders of probe aNOTCH3, primary screen, biochemical, small-molecule microarray, 635/667 nm fluorescence (AID 1120); settings: higher = more signal;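 further: probe is a biotin-tagged antibody raised against NOTCH3 rather than NOTCH3 protein; score merges spot fluorescence near 667 nm with spot signal to noise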
# [3] = small-molecule binders of probe aNOTCH2, primary screen, biochemical, small-molecule microarray, 635/667 nm fluorescence (AID 1121); settings: higher = more signal;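 further: score merges feature fluorescence read at 667 nm with its signal to noise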
# [4] = target: Carbonic anhydrase 2 (Homo sapiens) (UniProt P00918); assay: CAII small-molecule binders, profiling panel, biochemical, small-molecule microarray, Alexa647-labelled CAII (AID 1122); settings: CAII-A647 binding fluorescence, higher = more signal
# [5] = COS7 lysate on small-molecule microarray, probe aHis, 635 nm (AID 1123); settings: COS7 cell lysate, fluorescence, higher = more signal;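 further: z-score combines 667nm fluorescence intensity with signal-to-noise per printed compound spot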
# [6] = compound binding in COS7 lysate, probe aLAP1, primary screen, cell lysate, small-molecule microarray (AID 1124); settings: probe aLAP1, fluorescence, higher = more signal;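 further: lysate comes from COS7 cells expressing LAP1 and is applied at 0.3 µg/mL; score merges spot fluorescence near 667 nm with signal-to-noise over triplicate slides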
# Sam68 (KHDRBS1) = assay: Sam68 small-molecule binders, primary screen, biochemical, small-molecule microarray, 635 nm fluorescence (AID 1125); settings: small-molecule microarray binding, higher = more signal;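 further: score merges 667 nm channel intensity with signal to noise over triplicate slides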
# [7] = tested on: Chordin-like protein 2 (CHRDL2); assay: CHRDL2 small-molecule binders, primary screen, biochemical, small-molecule microarray, 635 nm fluorescence (AID 1126); settings: small-molecule microarray binding, fluorescence 635 nm; higher = more signal;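 further: printed compound slides probed with Chrdl2 protein at 4 µg/mL for 1 h at 4 C; score merges 667 nm emission intensity with signal to noise over three replicate slides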
# [8] = target: Concanavalin-A (Canavalia ensiformis) (UniProt P02866); assay: ConA small-molecule binders, primary screen, artefact control for SMM control protein annotation, biochemical, small-molecule microarray, Alexa647 label, 635 nm (AID 1127); settings: ConA-A647 binding fluorescence, higher = more signal;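 further: z combines 667 nm emission intensity with signal-to-noise across three replicate slides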
# Chain of Concanavalin-A (Canavalia ensiformis) (P02866 whole entry, looked up): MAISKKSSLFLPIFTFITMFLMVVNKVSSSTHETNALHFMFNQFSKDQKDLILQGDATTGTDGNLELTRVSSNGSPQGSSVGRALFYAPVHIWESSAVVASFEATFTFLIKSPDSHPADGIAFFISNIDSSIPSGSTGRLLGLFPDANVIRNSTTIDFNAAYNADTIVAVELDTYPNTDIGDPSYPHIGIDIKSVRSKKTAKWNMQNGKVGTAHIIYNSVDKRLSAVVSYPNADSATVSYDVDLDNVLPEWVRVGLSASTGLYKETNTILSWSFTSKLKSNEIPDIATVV
# [9] = anti-His antibody binders, primary screen, artefact control for SMM control protein annotation, biochemical, small-molecule microarray, 635 nm fluorescence (AID 1128); settings: anti-His Alexa647 antibody binding, higher = more signal;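 further: score merges feature fluorescence with signal-to-noise for each printed compound spot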
# [10] = tested on: Human papillomavirus type 1a E7 protein (residues 1-88); assay: HPV1a E7 small-molecule binders, primary screen, biochemical, small-molecule microarray, residues 1-88, 635 nm (AID 1129); settings: small-molecule microarray binding, fluorescence 635 nm; higher = more signal
# [11] = target: Focal adhesion kinase 1 (Homo sapiens) (UniProt Q05397); assay: small-molecule microarray binders of FAK, primary screen, biochemical, 635/667 nm fluorescence, BSA, DTT (AID 1130); settings: PTK2 binding, 635 nm fluorescence, higher = more signal;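 further: composite of spot emission at 667 nm and signal to noise over triplicate slides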
# Chain of Focal adhesion kinase 1 (Homo sapiens) (Q05397 whole entry, looked up): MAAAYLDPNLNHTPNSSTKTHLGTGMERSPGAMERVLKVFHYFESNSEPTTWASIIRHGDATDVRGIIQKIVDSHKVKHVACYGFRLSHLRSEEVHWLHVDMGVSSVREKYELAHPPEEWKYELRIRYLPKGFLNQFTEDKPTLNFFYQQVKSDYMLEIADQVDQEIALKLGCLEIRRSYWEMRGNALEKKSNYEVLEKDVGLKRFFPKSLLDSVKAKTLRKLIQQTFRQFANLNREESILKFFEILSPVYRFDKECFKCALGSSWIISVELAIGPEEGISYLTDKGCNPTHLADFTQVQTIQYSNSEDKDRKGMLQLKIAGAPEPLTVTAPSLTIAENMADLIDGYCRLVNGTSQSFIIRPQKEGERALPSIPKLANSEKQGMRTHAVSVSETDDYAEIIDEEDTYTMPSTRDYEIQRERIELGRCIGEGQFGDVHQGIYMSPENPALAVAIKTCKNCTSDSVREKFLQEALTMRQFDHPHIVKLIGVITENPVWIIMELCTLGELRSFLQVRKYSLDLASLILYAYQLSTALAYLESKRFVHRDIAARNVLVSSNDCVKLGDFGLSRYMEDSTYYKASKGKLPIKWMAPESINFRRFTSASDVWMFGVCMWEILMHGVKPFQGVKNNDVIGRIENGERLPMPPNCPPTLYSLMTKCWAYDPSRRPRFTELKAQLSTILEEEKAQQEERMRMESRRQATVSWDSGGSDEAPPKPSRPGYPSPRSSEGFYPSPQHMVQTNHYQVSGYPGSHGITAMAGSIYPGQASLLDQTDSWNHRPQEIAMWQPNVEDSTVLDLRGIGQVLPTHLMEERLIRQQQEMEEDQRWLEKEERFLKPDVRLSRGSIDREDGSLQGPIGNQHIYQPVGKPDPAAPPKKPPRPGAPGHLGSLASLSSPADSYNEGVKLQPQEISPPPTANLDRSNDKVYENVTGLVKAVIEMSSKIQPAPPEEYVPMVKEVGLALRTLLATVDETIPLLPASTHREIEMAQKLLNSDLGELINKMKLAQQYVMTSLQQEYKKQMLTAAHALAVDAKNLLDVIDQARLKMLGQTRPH
# [12] = tested on: Fibrinogen (Alexa647-labelled); assay: fibrinogen binders on compound microarrays, profiling panel, artefact control for SMM control-protein annotation, biochemical, small-molecule microarray, 635/667 nm fluorescence (AID 1131); settings: fibrinogen-A647 binding fluorescence, higher = more signal;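 further: z-score merges 667 nm fluorescence with per-spot signal-to-noise over triplicate slides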
# [13] = target: Follistatin (Homo sapiens) (UniProt P19883); assay: follistatin binders on small-molecule microarrays, primary screen, biochemical, small-molecule microarray, 635/667 nm fluorescence (AID 1132); settings: FST binding, 635 nm fluorescence, higher = more signal
# Chain of Follistatin (Homo sapiens) (P19883 whole entry, looked up): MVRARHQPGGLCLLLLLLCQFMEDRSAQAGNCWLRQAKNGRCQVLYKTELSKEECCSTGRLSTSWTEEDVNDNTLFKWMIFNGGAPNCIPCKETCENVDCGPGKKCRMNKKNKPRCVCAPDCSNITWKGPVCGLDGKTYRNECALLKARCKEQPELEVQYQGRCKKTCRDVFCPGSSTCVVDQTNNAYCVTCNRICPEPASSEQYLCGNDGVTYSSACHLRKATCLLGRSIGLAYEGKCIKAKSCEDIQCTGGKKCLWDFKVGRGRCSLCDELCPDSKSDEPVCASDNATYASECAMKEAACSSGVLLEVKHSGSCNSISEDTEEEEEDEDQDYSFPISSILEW
# [14] = target: Fibroblast growth factor 2 (Homo sapiens) (UniProt P09038); assay: FGF2 binders on small-molecule microarrays, primary screen, biochemical, small-molecule microarray, 635/667 nm fluorescence (AID 1133); settings: small-molecule microarray binding, FGF2, fluorescence 635/667; higher = more signal
# Chain of Fibroblast growth factor 2 (Homo sapiens) (P09038 whole entry, looked up): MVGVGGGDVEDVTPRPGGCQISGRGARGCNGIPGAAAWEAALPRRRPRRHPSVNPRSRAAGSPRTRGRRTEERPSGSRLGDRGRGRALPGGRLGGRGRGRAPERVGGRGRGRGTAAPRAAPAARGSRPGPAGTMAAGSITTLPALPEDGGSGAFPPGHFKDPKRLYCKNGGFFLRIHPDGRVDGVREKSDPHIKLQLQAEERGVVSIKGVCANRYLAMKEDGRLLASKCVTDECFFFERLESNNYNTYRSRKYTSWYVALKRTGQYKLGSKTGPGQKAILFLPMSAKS
# [15] = mitochondrial membrane potential change in A549 cells, profiling panel, cell-based, JC-1 fluorescence, basal, 24 h, 100 nL (AID 1138); settings: higher = more signal;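 further: A549 lung adenocarcinoma cells under basal conditions with no added stimulus; test concentration not given here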
# Lefty1 = Lefty1 binders on small-molecule microarrays, primary screen, biochemical, small-molecule microarray, 635/667 nm fluorescence (AID 1139); settings: small-molecule microarray binding, fluorescence 635/667; higher = more signal
# [16] = tested on: wheat germ agglutinin (Triticum aestivum), Alexa647-labelled; assay: wheat germ agglutinin binders on compound microarrays, profiling panel, artefact control for SMM control-protein annotation, biochemical, small-molecule microarray, 635/667 nm fluorescence (AID 1140); settings: WGA-A647 binding, 635 nm fluorescence, higher = more signal;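 further: score merges 667 nm feature emission with signal to noise over triplicate slides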
# [17] = target: Luciferin 4-monooxygenase (Photinus pyralis) (UniProt P08659); assay: firefly luciferase enzyme inhibitors, primary screen, biochemical, luminescence, purified enzyme, 2006 set (AID 1141); settings: SteadyGlo luminescence, 30 min, higher = more signal, called active from +8 up or from −8 down;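 further: cell-free assay with purified firefly luciferase at 100 ng per well in PBS; test concentration not given here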
# Chain of Luciferin 4-monooxygenase (Photinus pyralis) (P08659 whole entry, looked up): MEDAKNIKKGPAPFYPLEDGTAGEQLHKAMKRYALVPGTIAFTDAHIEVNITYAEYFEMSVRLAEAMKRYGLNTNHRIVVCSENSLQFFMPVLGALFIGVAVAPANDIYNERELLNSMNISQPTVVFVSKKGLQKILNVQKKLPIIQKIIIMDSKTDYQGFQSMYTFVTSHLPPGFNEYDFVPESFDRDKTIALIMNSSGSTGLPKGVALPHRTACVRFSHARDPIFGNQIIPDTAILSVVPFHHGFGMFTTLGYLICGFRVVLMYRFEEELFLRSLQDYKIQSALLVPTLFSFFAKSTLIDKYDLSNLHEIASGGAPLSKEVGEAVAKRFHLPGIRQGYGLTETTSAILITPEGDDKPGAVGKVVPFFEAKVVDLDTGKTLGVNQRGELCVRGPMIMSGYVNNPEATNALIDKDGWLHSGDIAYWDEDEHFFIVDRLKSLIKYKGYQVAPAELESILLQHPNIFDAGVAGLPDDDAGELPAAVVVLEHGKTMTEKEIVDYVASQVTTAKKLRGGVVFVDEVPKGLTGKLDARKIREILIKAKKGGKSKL
SMILES,composite z-score (Albumin (Bos taurus)),composite Z-score [1],composite z-score [2],composite z-score [3],composite z-score [4],composite z-score [5],composite z-score [6],composite z-score (Sam68 (KHDRBS1)),composite z-score [7],composite z-score [8],composite z-score [9],composite z-score [10],composite z-score [11],composite z-score [12],composite z-score [13],composite z-score [14],z-score [15],composite z-score (Lefty1),composite z-score [16],z-score [17]
O=C1[C@H]2CCn3c(=O)n(Cc4cc5c(cc4Cl)OCO5)c(=O)n3[C@H]2[C@H](O)[C@@H]2O[C@H]12,0.662,-0.0662 (inactive),-0.15,-0.14,0.29,0.242,-0.14,-0.435,0.716,-0.0737,0.85,-0.542,-0.255,0.855,0.596,0.299,-0.512,0.298,0.176,-1.44 (inactive)
CC(C)[C@H](NC(=O)OC(C)(C)C)[C@@H](O)CC(=O)C(C)(C)C,-0.269,-0.382 (inactive),-0.178,-0.152,-0.163,0.163,-0.0769,-0.0938,0.591,0.188,-0.007,-0.195,-0.402,0.0622,0.359,0.516,0.109,0.627,-0.0466,0.0879 (inactive)
CC(CCN1CCCCc2nc(C)c(C)cc21)=NOC[C@@H](O)[C@H]1O[C@@H]2OC(C)(C)O[C@@H]2[C@H]1O,0.814,-0.379 (inactive),-0.0363,-0.166,-0.378,-0.461,-0.258,0.0948,1.16,-0.0142,3.04,-0.491,-0.319,1.01,0.416,0.937,-0.584,1,-0.163,0.766 (inactive)
CC(C)CON=C1C[C@@H](O)[C@@H](O)[C@@H]2[C@@H]3C(=O)N(Cc4ccccc4)C(=O)[C@@H]3CC[C@H]12,0.428,-0.288 (inactive),-0.0679,-0.122,0.0889,0.211,-0.366,0.51,0.447,0.321,0.247,0.502,0.052,0.666,0.363,0.474,-1.03,0.669,0.134,1.14 (inactive)
Cc1ccc(C(C)C)n1C(=O)OC(C)(C)C,-0.0834,1.17 (inactive),-0.118,-0.153,-0.0359,0.0884,0.322,0.456,0.501,0.173,-0.165,0.474,0.691,-0.115,0.54,0.29,1.99,0.494,0.188,-1.7 (inactive)
CC(CCC(=O)OC[C@H]1O[C@H](C#Cc2ccccc2)C=C[C@@H]1Oc1ccc(C)cc1)=NO[C@@H](C)c1cc(-c2c(C)cc(C)cc2C)no1,0.363,-0.61 (inactive),-0.272,-0.14,-0.0955,0.0007,0.173,-0.42,-0.872,-0.214,0.888,-1.49,-0.0556,0.709,-0.921,-0.977,-0.00541,-0.589,0.848,0.0957 (inactive)
